Source: the supplement of paper PMC4022240
± gives the standard deviation.

Assays:
Test in all cases: peptide microarray binding signal (635 nm), min-max normalized on array (fraction of array maximum); higher = stronger binding
Details in all cases: peptide region: H3 5-17
[1] = biological target: T1, HaloTag-ATRX ADD domain (163-292)
T1 chain: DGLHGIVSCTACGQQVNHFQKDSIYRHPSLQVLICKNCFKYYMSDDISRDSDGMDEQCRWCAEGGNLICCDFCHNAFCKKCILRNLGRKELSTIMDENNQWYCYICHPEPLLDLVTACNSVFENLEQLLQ
Method in brief: (§1)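 Binding signal is the mean intensity of triplicate spots, min-max scaled within each library. Histone 13-mer peptide–cellulose conjugates were spotted in triplicate on nitrocellulose with a Cy3 tracer and blocked overnight at 4°C. Probing lasted 1 h at 4°C, either with biotin-labelled HaloTag reader fusions (10 nM to 1 μM) and streptavidin-Alexa Fluor 647 or with rabbit histone antibodies (1:10,000 to 1:2,000) and anti-rabbit Alexa 647. An Axon GenePix 4000B read signal at 635 nm and misprints at 532 nm.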

[2] = biological target: HaloTag-ING2 PHD (mouse Ing2 200-280)
Method in brief: as §1

[3] = biological target: anti-H3K4me3 antibody ab8580
Method in brief: as §1

[4] = biological target: anti-H3K9me3 antibody ab8898
Method in brief: as §1

[5] = peptide modifications: H3R8me2a H3K9me1, binder concentration: 1:2,000 dilution
[6] = peptide modifications: H3R8me2a H3K9me1, binder concentration: 1:10,000 dilution
[7] = peptide modifications: H3R8me2s H3K9me3, binder concentration: 1:2,000 dilution
[8] = peptide modifications: H3R8me2s H3K9me3, binder concentration: 1:10,000 dilution
[9] = peptide modifications: H3R8me2s H3S10ph, binder concentration: 1:2,000 dilution
[10] = peptide modifications: H3R8me2s H3S10ph, binder concentration: 1:10,000 dilution
[11] = peptide modifications: H3S10ph H3K14ac, binder concentration: 1:2,000 dilution
[12] = peptide modifications: H3S10ph H3K14ac, binder concentration: 1:10,000 dilution
[13] = peptide modifications: H3R8me2s H3T11ph, binder concentration: 1:2,000 dilution
[14] = peptide modifications: H3R8me2s H3T11ph, binder concentration: 1:10,000 dilution
[15] = peptide modifications: H3R8me1 H3T11ph, binder concentration: 1:2,000 dilution
[16] = peptide modifications: H3R8me1 H3T11ph, binder concentration: 1:10,000 dilution
[17] = peptide modifications: H3R8me2s H3K9me1, binder concentration: 1:2,000 dilution
[18] = peptide modifications: H3R8me2s H3K9me1, binder concentration: 1:10,000 dilution
[19] = peptide modifications: H3R8me2a H3S10ph, binder concentration: 1:2,000 dilution
[20] = peptide modifications: H3R8me2a H3S10ph, binder concentration: 1:10,000 dilution
[21] = peptide modifications: H3S10ph H3K14me1, binder concentration: 1:2,000 dilution
[22] = peptide modifications: H3S10ph H3K14me1, binder concentration: 1:10,000 dilution
[23] = peptide modifications: H3R8me2a H3K9me3, binder concentration: 1:2,000 dilution
[24] = peptide modifications: H3R8me2a H3K9me3, binder concentration: 1:10,000 dilution

B1: H3 5-17 Q T A Rme2a Kme S T G G K A P R (peptide)
chain: QTARKSTGGKAPR
In the case of B1, the “peptide microarray binding signal” value ([1]; peptide modifications: H3R8me2a H3K9me1, binder concentration: 50 nM) is reported as 0.0102 ± 0.00047, the “peptide microarray binding signal” value ([1]; peptide modifications: H3R8me2a H3K9me1, binder concentration: 500 nM) is reported as 0.0208 ± 0.00058 and the “peptide microarray binding signal” value ([2]; peptide modifications: H3R8me2a H3K9me1, binder concentration: 10 nM) is reported as 0.0329 ± 0.0037. The “peptide microarray binding signal” value ([2]; peptide modifications: H3R8me2a H3K9me1, binder concentration: 100 nM) was 0.0496 ± 0.0052, the “peptide microarray binding signal” value [3, 5] was 0.0224 ± 0.003 and the “peptide microarray binding signal” value [3, 6] was 0.0247 ± 0.0017. The “peptide microarray binding signal” value [4, 5] was 0.0228 ± 0.0036 and the “peptide microarray binding signal” value [4, 6] was 0.0159 ± 0.0016.

B2: H3 5-17 Q T A Rme2s Kme3 S T G G K A P R (peptide)
chain: QTARKSTGGKAPR
B2 was tested, and the “peptide microarray binding signal” value ([1]; peptide modifications: H3R8me2s H3K9me3, binder concentration: 50 nM) was 0.00251 ± 0.00011, the “peptide microarray binding signal” value ([1]; peptide modifications: H3R8me2s H3K9me3, binder concentration: 500 nM) was 0.00471 ± 9.5e-05 and the “peptide microarray binding signal” value ([2]; peptide modifications: H3R8me2s H3K9me3, binder concentration: 10 nM) was 0.00979 ± 0.00031. For the same binder, the “peptide microarray binding signal” value ([2]; peptide modifications: H3R8me2s H3K9me3, binder concentration: 100 nM) was 0.0103 ± 0.00024, the “peptide microarray binding signal” value [3, 7] was 0.0199 ± 0.0017 and the “peptide microarray binding signal” value [3, 8] was 0.0138 ± 0.0027. The “peptide microarray binding signal” value [4, 7] was 0.094 ± 0.0025 and the “peptide microarray binding signal” value [4, 8] was 0.0691 ± 0.0084.

B3: H3 5-17 Q T A Rme2s K Sph T G G K A P R (peptide)
chain: QTARKSTGGKAPR
In the case of B3, the “peptide microarray binding signal” value ([1]; peptide modifications: H3R8me2s H3S10ph, binder concentration: 50 nM) is reported as 0.00683 ± 0.0003, the “peptide microarray binding signal” value ([1]; peptide modifications: H3R8me2s H3S10ph, binder concentration: 500 nM) is reported as 0.0161 ± 0.0014 and the “peptide microarray binding signal” value ([2]; peptide modifications: H3R8me2s H3S10ph, binder concentration: 10 nM) is reported as 0.0274 ± 0.00033. The “peptide microarray binding signal” value ([2]; peptide modifications: H3R8me2s H3S10ph, binder concentration: 100 nM) was 0.0477 ± 0.0078, the “peptide microarray binding signal” value [3, 9] was 0.00423 ± 0.00039 and the “peptide microarray binding signal” value [3, 10] was 0.00548 ± 0.00014. The “peptide microarray binding signal” value [4, 9] was 0.00403 ± 0.0009 and the “peptide microarray binding signal” value [4, 10] was 0.00363 ± 0.00015.

B4: H3 5-17 Q T A R K Sph T G G Kac A P R (peptide)
chain: QTARKSTGGKAPR
With B4 the “peptide microarray binding signal” value ([1]; peptide modifications: H3S10ph H3K14ac, binder concentration: 50 nM) was 0.0047 ± 0.00015, the “peptide microarray binding signal” value ([1]; peptide modifications: H3S10ph H3K14ac, binder concentration: 500 nM) was 0.0165 ± 0.0018 and the “peptide microarray binding signal” value ([2]; peptide modifications: H3S10ph H3K14ac, binder concentration: 10 nM) was 0.0122 ± 0.0017. For the same binder, the “peptide microarray binding signal” value ([2]; peptide modifications: H3S10ph H3K14ac, binder concentration: 100 nM) was 0.0326 ± 0.0032, the “peptide microarray binding signal” value [3, 11] was 0.00136 ± 0.00015 and the “peptide microarray binding signal” value [3, 12] was 0.0012 ± 3.2e-05. The “peptide microarray binding signal” value [4, 11] was 0.00435 ± 0.00042 and the “peptide microarray binding signal” value [4, 12] was 0.00213 ± 7.1e-05.

B5: H3 5-17 Q T A Rme2s K S Tph G G K A P R (peptide)
chain: QTARKSTGGKAPR
In the case of B5, the “peptide microarray binding signal” value ([1]; peptide modifications: H3R8me2s H3T11ph, binder concentration: 50 nM) is reported as 0.00458 ± 6e-05, the “peptide microarray binding signal” value ([1]; peptide modifications: H3R8me2s H3T11ph, binder concentration: 500 nM) is reported as 0.0138 ± 0.0057 and the “peptide microarray binding signal” value ([2]; peptide modifications: H3R8me2s H3T11ph, binder concentration: 10 nM) is reported as 0.0277 ± 0.00076. The “peptide microarray binding signal” value ([2]; peptide modifications: H3R8me2s H3T11ph, binder concentration: 100 nM) was 0.0321 ± 0.004, the “peptide microarray binding signal” value [3, 13] was 0.0081 ± 0.0027 and the “peptide microarray binding signal” value [3, 14] was 0.00474 ± 0.00064. For the same binder, the “peptide microarray binding signal” value [4, 13] was 0.00136 ± 0.00012 and the “peptide microarray binding signal” value [4, 14] was 0.001441 ± 1.4e-05.

B6: H3 5-17 Q T A Rme K S Tph G G K A P R (peptide)
chain: QTARKSTGGKAPR
B6 was tested, and the “peptide microarray binding signal” value ([1]; peptide modifications: H3R8me1 H3T11ph, binder concentration: 50 nM) was 0.00818 ± 0.0006, the “peptide microarray binding signal” value ([1]; peptide modifications: H3R8me1 H3T11ph, binder concentration: 500 nM) was 0.017 ± 0.0013 and the “peptide microarray binding signal” value ([2]; peptide modifications: H3R8me1 H3T11ph, binder concentration: 10 nM) was 0.0191 ± 0.0015. The “peptide microarray binding signal” value ([2]; peptide modifications: H3R8me1 H3T11ph, binder concentration: 100 nM) was 0.042 ± 0.0045, the “peptide microarray binding signal” value [3, 15] was 0.00244 ± 0.00022 and the “peptide microarray binding signal” value [3, 16] was 0.00428 ± 0.00027. The “peptide microarray binding signal” value [4, 15] was 0.0103 ± 0.012 and the “peptide microarray binding signal” value [4, 16] was 0.012 ± 0.01.

B7: H3 5-17 Q T A Rme2s Kme S T G G K A P R (peptide)
chain: QTARKSTGGKAPR
In the case of B7, the “peptide microarray binding signal” value ([1]; peptide modifications: H3R8me2s H3K9me1, binder concentration: 50 nM) is reported as 0.0141 ± 0.0025, the “peptide microarray binding signal” value ([1]; peptide modifications: H3R8me2s H3K9me1, binder concentration: 500 nM) is reported as 0.0312 ± 0.016 and the “peptide microarray binding signal” value ([2]; peptide modifications: H3R8me2s H3K9me1, binder concentration: 10 nM) is reported as 0.0334 ± 0.0012. For the same binder, the “peptide microarray binding signal” value ([2]; peptide modifications: H3R8me2s H3K9me1, binder concentration: 100 nM) was 0.0522 ± 0.0014, the “peptide microarray binding signal” value [3, 17] was 0.0185 ± 0.0025 and the “peptide microarray binding signal” value [3, 18] was 0.0237 ± 0.00078. For the same binder, the “peptide microarray binding signal” value [4, 17] was 0.0146 ± 0.0028 and the “peptide microarray binding signal” value [4, 18] was 0.0153 ± 0.0016.

B8: H3 5-17 Q T A Rme2a K Sph T G G K A P R (peptide)
chain: QTARKSTGGKAPR
With B8 the “peptide microarray binding signal” value ([1]; peptide modifications: H3R8me2a H3S10ph, binder concentration: 50 nM) was 0.00837 ± 0.0001, the “peptide microarray binding signal” value ([1]; peptide modifications: H3R8me2a H3S10ph, binder concentration: 500 nM) was 0.0191 ± 0.0021 and the “peptide microarray binding signal” value ([2]; peptide modifications: H3R8me2a H3S10ph, binder concentration: 10 nM) was 0.0259 ± 0.0014. For the same binder, the “peptide microarray binding signal” value ([2]; peptide modifications: H3R8me2a H3S10ph, binder concentration: 100 nM) was 0.0521 ± 0.0085, the “peptide microarray binding signal” value [3, 19] was 0.00508 ± 0.00076 and the “peptide microarray binding signal” value [3, 20] was 0.00525 ± 0.00042. The “peptide microarray binding signal” value [4, 19] was 0.00298 ± 0.00042 and the “peptide microarray binding signal” value [4, 20] was 0.00288 ± 4.3e-05.

B9: H3 5-17 Q T A R K Sph T G G Kme A P R (peptide)
chain: QTARKSTGGKAPR
B9 was tested, and the “peptide microarray binding signal” value ([1]; peptide modifications: H3S10ph H3K14me1, binder concentration: 50 nM) was 0.00426 ± 0.0003, the “peptide microarray binding signal” value ([1]; peptide modifications: H3S10ph H3K14me1, binder concentration: 500 nM) was 0.007715 ± 7.2e-05 and the “peptide microarray binding signal” value ([2]; peptide modifications: H3S10ph H3K14me1, binder concentration: 10 nM) was 0.00424 ± 0.00075. The “peptide microarray binding signal” value ([2]; peptide modifications: H3S10ph H3K14me1, binder concentration: 100 nM) was 0.0102 ± 0.0023, the “peptide microarray binding signal” value [3, 21] was 0.000396 ± 7e-06 and the “peptide microarray binding signal” value [3, 22] was 0.000399. For the same binder, the “peptide microarray binding signal” value [4, 21] was 0.00077 ± 4.1e-05 and the “peptide microarray binding signal” value [4, 22] was 0.000404 ± 4.4e-06.

B10: H3 5-17 Q T A Rme2a Kme3 S T G G K A P R (peptide)
chain: QTARKSTGGKAPR
In the case of B10, the “peptide microarray binding signal” value ([1]; peptide modifications: H3R8me2a H3K9me3, binder concentration: 50 nM) is reported as 0.00527 ± 0.0012, the “peptide microarray binding signal” value ([1]; peptide modifications: H3R8me2a H3K9me3, binder concentration: 500 nM) is reported as 0.0107 ± 0.0015 and the “peptide microarray binding signal” value ([2]; peptide modifications: H3R8me2a H3K9me3, binder concentration: 10 nM) is reported as 0.0164 ± 0.0009. For the same binder, the “peptide microarray binding signal” value ([2]; peptide modifications: H3R8me2a H3K9me3, binder concentration: 100 nM) was 0.019 ± 0.0012, the “peptide microarray binding signal” value [3, 23] was 0.0361 ± 0.011 and the “peptide microarray binding signal” value [3, 24] was 0.0283 ± 0.011. The “peptide microarray binding signal” value [4, 23] was 0.208 ± 0.075 and the “peptide microarray binding signal” value [4, 24] was 0.208 ± 0.025.
